Hit rate of the full screen: of about 46,000 compounds, about 900 (2%) were called active. About 1% were inconclusive and are not listed. The list comes from a sample in which actives are over-represented; it also holds similar structures and randomly drawn compounds. A number with no mark means an inactive call. No stated cut-off is given here; in the data, active means ROS induction above about 79% (passing the limit was not always enough); inconclusive means no clear call, values can overlap the other calls.
test: ROS inducers in U2OS cancer cells, primary screen, cell-based, H2DCF-DA fluorescence (AID 624156); conditions: at 10 µM, hits give high values;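 further: 0% = DMSO vehicle median and 100% = reference compound median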

Row | SMILES | ROS induction (% of piperlongumine)
1 | C[C@H](CO)N1C[C@H](C)[C@H](CN(C)C(=O)Nc2ccc(C(F)(F)F)cc2)Oc2ccc(NC(=O)Nc3ccccc3)cc2C1=O | 84% (active)
2 | O=[N+]([O-])c1ccc(NCCNc2nc3ccccc3nc2N2CCOCC2)cc1 | 61%
3 | CC1CC(NC(=S)N(C)C)CC(C)(C)C1 (stereo not drawn) | -10.5%
4 | COc1ccc(CN(C)C[C@H]2Oc3ccc(NC(=O)Cc4ccccc4)cc3CC(=O)N([C@@H](C)CO)C[C@@H]2C)cc1 | 65.1%
5 | COc1ccc(NC(=S)NCC(c2ccccc2)c2c[nH]c3ccccc23)cc1 (stereo not drawn) | 4.82%
6 | COC(=O)c1ccc(NC(=S)N2CCOCC2)cc1 | -2.33%
7 | CCCn1c2ccccc2c2nnc(SCC(=O)Nc3cccc4ccccc34)nc21 | 91.7% (active)
8 | COc1cc2c(cc1NC(=O)CCC1CCCCC1)oc1ccccc12 | -18.8%
9 | C[C@H]1CN([C@@H](C)CO)C(=O)Cc2cc(NS(=O)(=O)c3cn(C)cn3)ccc2O[C@H]1CN(C)C(=O)Nc1ccc(F)cc1 | 29.3%
10 | Cc1cc(Sc2nnc(C)s2)c2ccccc2n1 | 255% (active)
11 | C[C@@H]1CN([C@H](C)CO)C(=O)Cc2cc(NC(=O)Nc3ccccc3)ccc2O[C@H]1CN(C)Cc1ccc(Cl)c(Cl)c1 | 13.3%
12 | C=C1C(=O)O[C@H]2C3=C(C)C[C@H](OC(C)=O)C[C@]3(C)CC[C@@H]12 | 210% (active)
13 | COc1cccc(-c2cnc3c(c2)C(=O)N([C@H](C)CO)C[C@H](C)[C@H](CN(C)Cc2ccncc2)O3)c1 | 32.7%
14 | CCOC(=O)N1CCC(NC(=O)NCc2noc3ccccc23)CC1 | -11.6%
15 | O=C(N/N=C/c1cc(F)ccc1O)c1ccccc1O | -13.6%
16 | CCc1ccc(OCC(N)=O)cc1 | 18.8%
17 | Cc1sc2ncnc(SCC(=O)Nc3ccccc3)c2c1-c1ccccc1 | -2.63%
18 | O=C(NCc1cccnc1)c1cnn2c(C(F)F)cc(-c3ccccc3)nc12 | 170% (active)
19 | O=C1O[C@@H](c2ccccc2)[C@@H](c2ccccc2)N2[C@@H](c3ccccc3OCCO)[C@]3(C(=O)Nc4ccccc43)[C@@H](C(=O)N3CCCCCCC3)[C@H]12 | 108% (active)
20 | COc1ccc(NS(=O)(=O)c2ccc3c4c(cccc24)C(=O)S3)cc1 | 35.7%
21 | Cc1cc(Nc2ccc(Cl)cc2)c2ccccc2n1 | 6.49%
22 | Cc1nnc(SCc2cc(=O)[nH]c(N3CCN(Cc4ccccc4)CC3)n2)s1 | -2.67%
23 | CCNC(=S)N1CCN(CCN=CC2=C(O)CC(c3ccccc3)CC2=O)CC1 (stereo not drawn) | -5.61%

— PubChem BioAssay AID624156 (Broad Institute, 2012)
